D2 ag-1 = agonists of human D2 dopamine receptor. P14416. HEK293 T-REx D2 cells, calcium flux agonist mode. activation, % at 2 µM. 340,000 compounds, 0.53% hits;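 active = activation over 3 SD above normal in the single-dose calcium agonist read, cut at about 30% in these data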; also: 0% is about no effect
Target sequence (P14416 whole entry, looked up): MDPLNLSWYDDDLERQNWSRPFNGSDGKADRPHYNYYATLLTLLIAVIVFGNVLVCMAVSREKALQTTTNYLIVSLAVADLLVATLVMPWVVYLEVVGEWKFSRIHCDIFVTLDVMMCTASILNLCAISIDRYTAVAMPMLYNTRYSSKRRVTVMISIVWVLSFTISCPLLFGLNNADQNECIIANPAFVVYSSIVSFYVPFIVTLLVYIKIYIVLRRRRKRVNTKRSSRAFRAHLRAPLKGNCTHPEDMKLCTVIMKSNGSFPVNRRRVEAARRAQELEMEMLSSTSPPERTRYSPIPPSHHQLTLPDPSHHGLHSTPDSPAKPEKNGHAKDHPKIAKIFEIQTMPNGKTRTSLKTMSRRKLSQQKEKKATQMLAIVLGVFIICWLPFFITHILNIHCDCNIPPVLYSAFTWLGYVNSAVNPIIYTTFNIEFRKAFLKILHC
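Calcium-flux readout, 1 cycle/sec over 180 s following compound pin transfer, in inducible HEK293 Trex D2 cells (force-coupled); dopamine controls included. Positive calcium responses during this window marked compounds as potential agonists.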
D2 ag-2 = human D2 receptor agonism in beta-arrestin assay; DiscoveRx PathHunter D2 beta-arrestin, luminescence, 90 min; 100% = 57 uM dopamine signal; AID 624465; P14416; 360,000 compounds, 0.084% hits; activation, % (no concentration beside the values); in the data active = activation above about 40%; inconclusive = between about 15% and that limit
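Agonist mode: compounds alone added to overnight-plated D2 PathHunter cells for 90 min at 37 C, with 57 uM final dopamine (EC100) defining full response. Beta-arrestin recruitment detected by chemiluminescent reagent, read after 1 h at ambient temperature.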
D2 antag = antagonists of human D2 dopamine receptor; P14416; HEK293 TREx D2 cells, calcium flux, dopamine EC80; inhibition, % at 10 µM; 340,000 compounds, 2% hits; in the data active = inhibition above about 30%; inactive = below that, where a call was filed; also: 0% is about no effect
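Overnight-induced (tetracycline, 30 C) HEK293 T-REx cells carrying force-coupled D2 receive a no-wash calcium dye, then compound, then EC80 dopamine at 180 s; signals are read kinetically throughout.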
D2 PAM-1 = human D2 receptor positive allosteric modulation; 360,000 compounds, 0.23% hits; P14416; DiscoveRx D2 beta-arrestin cells, luminescence, 90 min; 100% = 57 uM dopamine signal; potentiation, % (test concentration not listed); in the data active = potentiation above about 50%; inconclusive = mostly about 30% to 49%
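D2 cells co-treated with compound plus 50 nM dopamine (EC20) for 90 min at 37 deg C to detect potentiation. Beta-arrestin recruitment was read as enzyme-fragment luminescence after 1 h at ambient temperature. Full response was set by 57 uM dopamine.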
D2 PAM-2 = positive allosteric modulators of human D2 dopamine receptor. potentiation, % at 10 µM. AID 485347. 340,000 compounds, 0.34% hits. HEK293 T-REx D2, calcium flux, EC20 dopamine potentiation;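 active = potentiation over 3 SD above the plate norm, cut at about 30% in these data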; also: 0% is about no effect
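Using a no-wash calcium dye in inducible, force-coupled HEK293 Trex cells expressing D2, we tracked fluorescence each second for 180 s after compound, then for 180 s after EC20 dopamine to detect augmented signalling.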
The depositor's hits bear a star. This is a sample that favours compounds with a hit; in the whole collection about 2.4% have one here.

How did Cc1ccc2oc(=O)cc(CN3CCN(Cc4ccccc4)CC3)c2c1 do in these assays?
D2 ag-1: -1; D2 ag-2: 0; D2 antag: 52*; D2 PAM-1: -13; D2 PAM-2: -21

How did CC/C(=N/Nc1ccc(Cl)cc1)c1cnnc(SC)n1 do in these assays?
D2 ag-1: 0; D2 ag-2: -2; D2 antag: 34*; D2 PAM-1: -9; D2 PAM-2: 6

What do the screens show for `CCOC(=O)c1c(Nc2ccccc2N)cc(C)nc1C`?
D2 ag-1: 0; D2 ag-2: 1; D2 antag: 9; D2 PAM-1: 9; D2 PAM-2: -1

Results for COc1ccc(N(C(=O)COc2c(C)cccc2C)S(=O)(=O)c2ccc(Cl)cc2)cc1 ?
D2 PAM-2: -5

What do the screens show for `COc1ccc(NC(=O)C2CCCN(C(=O)c3cnn(-c4ccccc4)c3-n3cccc3)C2)cc1` (stereo unspecified)?
D2 ag-1: 1; D2 PAM-2: -5

How did Cc1[nH]c(=O)[nH]c(=O)c1S(=O)(=O)N1CCCC(C(=O)NCCc2ccc(Cl)cc2)C1 (stereo unspecified) do in these assays?
D2 ag-1: 0; D2 ag-2: -1; D2 antag: 65*; D2 PAM-1: -15; D2 PAM-2: -17

What do the screens show for `CC(O)CNc1nc2c(c(=O)n(Cc3ccccc3)c(=O)n2C)n1C` (stereo unspecified)?
D2 ag-1: 1; D2 ag-2: -4; D2 antag: -19; D2 PAM-1: -7; D2 PAM-2: 14

Results for COC(=O)C(N)Cc1ccc(Cl)cc1 (stereo unspecified) ?
D2 ag-1: -1; D2 ag-2: -6; D2 antag: -8; D2 PAM-1: -2; D2 PAM-2: 13

How did O=C(O)CN1C(=O)COc2cc(S(=O)(=O)N3CCCC3)ccc21 do in these assays?
D2 ag-1: 1; D2 ag-2: -1; D2 antag: 31*; D2 PAM-1: -1; D2 PAM-2: -8

Results for Cc1c(C(=O)Nc2cccc(C#N)c2)sc2nc3n(c(=O)c12)CCCCC3 ?
D2 ag-1: 0; D2 PAM-2: 6

Results for COc1ccc(NC(=O)c2ccc3oc(=O)c(S(=O)(=O)c4ccc(C)cc4)cc3c2)cc1OC ?
D2 ag-1: 0; D2 PAM-2: 2

What do the screens show for `COCCN(CC(=O)Nc1cccc(C)c1C)C(=O)c1ccc2c(c1)OCO2`?
D2 ag-1: -1; D2 ag-2: -4; D2 antag: -8; D2 PAM-1: -7; D2 PAM-2: -1

How did CCn1nc(CC(=O)Nc2ccc(-n3cnnn3)c(OC)c2)c2ccccc2c1=O do in these assays?
D2 ag-1: 1; D2 ag-2: 1; D2 antag: 35*; D2 PAM-1: -23; D2 PAM-2: 1

How did Cc1ccccc1C(=O)c1cccn1CC(=O)NC1CCCC(C)C1C (stereo unspecified) do in these assays?
D2 ag-1: 0; D2 ag-2: -6; D2 antag: -2; D2 PAM-1: -14; D2 PAM-2: -2

What do the screens show for `Cc1ccc(N(CC(=O)NCCc2ccccc2C)S(=O)(=O)N(C)C)cc1`?
D2 ag-1: -1; D2 PAM-2: -17

Results for Cc1cc(OC(=O)c2ccco2)c(Sc2ccccc2[N+](=O)[O-])c(=O)o1 ?
D2 ag-1: 1; D2 ag-2: -5; D2 antag: 34*; D2 PAM-1: -9; D2 PAM-2: 3

How did COc1ccc(Cc2nn3c(Cn4nnc5ccccc54)nnc3s2)cc1 do in these assays?
D2 ag-1: -1; D2 ag-2: -2; D2 antag: 39*; D2 PAM-1: -4; D2 PAM-2: 1

How did O=C(CSc1nncs1)NC1CCCCCCC1 do in these assays?
D2 ag-1: -1; D2 ag-2: -4; D2 antag: 31*; D2 PAM-1: -4; D2 PAM-2: 12

What do the screens show for `Cc1ccc(S(=O)(=O)CC(=O)c2ccc([N+](=O)[O-])cc2)cc1`?
D2 ag-1: 1; D2 ag-2: 1; D2 antag: 11; D2 PAM-1: 0; D2 PAM-2: -3

How did C=CCNC(=S)N1CCN(CCN=CC2=C(O)CC(c3ccc(Cl)cc3)CC2=O)CC1 (stereo unspecified) do in these assays?
D2 ag-1: 1; D2 ag-2: 2; D2 antag: -18; D2 PAM-1: 7; D2 PAM-2: 23

What do the screens show for `COc1ccc(C(=O)C[n+]2cccc(C)c2C)cc1[N+](=O)[O-]`?
D2 ag-1: 0; D2 ag-2: -5; D2 antag: 59*; D2 PAM-1: -4; D2 PAM-2: -35

Results for Fc1ccc(CNc2cnccn2)cc1 ?
D2 ag-1: 0; D2 ag-2: -1; D2 antag: -17; D2 PAM-1: -4; D2 PAM-2: 5

Results for C/C(=N\NC(=O)c1ccccc1F)c1ccc(C#N)cc1 ?
D2 ag-1: 2; D2 ag-2: 0; D2 antag: 36*; D2 PAM-1: -4; D2 PAM-2: 5

How did Cc1ccccc1OCc1ccc(-c2nc(C#N)c(NCCCN(C)C)o2)o1 do in these assays?
D2 ag-1: 2; D2 PAM-2: -21

Results for O=C(CN1CCN(Cc2ccc(F)cc2Cl)S1(=O)=O)Nc1ccc(F)cc1 ?
D2 ag-1: -1; D2 PAM-2: 7

What do the screens show for `CC(=O)Nc1ccc(OC(=O)c2ccc(Cl)cc2)cc1`?
D2 ag-1: 0; D2 ag-2: 1; D2 antag: 33*; D2 PAM-1: -14; D2 PAM-2: -2

Results for Cc1ccc(NC(=O)C2CCCCC2)cc1C ?
D2 ag-1: -1; D2 ag-2: -1; D2 antag: 36*; D2 PAM-1: -24; D2 PAM-2: -7

How did CCN1C=C(Cc2ccccc2C)C2=C(C1)C(c1ccccc1C)C(C#N)=C(N)O2 (stereo unspecified) do in these assays?
D2 ag-2: 0; D2 PAM-1: -34; D2 PAM-2: 0

How did C[C@H](CS)C(=O)N1CCC[C@H]1C(=O)O do in these assays?
D2 ag-1: 1; D2 ag-2: 2; D2 antag: 30*; D2 PAM-1: -6; D2 PAM-2: 13

Results for CN(C)c1ccnc(Oc2ccc(Cl)cc2)c1C#N ?
D2 ag-1: 0; D2 ag-2: -2; D2 antag: -19; D2 PAM-1: -8; D2 PAM-2: 42*

How did COc1ccc(NC(=O)NNC(=O)CCc2ccc(O)c(O)c2)cc1OC do in these assays?
D2 ag-1: 39*; D2 ag-2: 9; D2 antag: -8; D2 PAM-1: 2; D2 PAM-2: -9

How did CCOc1ccc(CNC(=O)Cn2ncc3c(=O)oc4ccc(C)cc4c32)cc1 do in these assays?
D2 ag-1: 1; D2 PAM-2: -1
